# Source: PubChem (National Center for Advancing Translational Sciences (NCATS))
# A selection: hits, their analogues and other compounds. The true share with any hit is near 19%.
# TDP1 block: blocks human tyrosyl-DNA phosphodiesterase 1. Q9NUW8. recombinant TDP1, AlphaScreen DNA substrate cleavage. Potency, µM (doses to about 130 µM), inactives show top-dose activity change, negative = inhibition, actives largely listed as inhibitors. 350,000 tested, 0.28% active; note: nearly all actives have a fitted effect of over 40% in size
#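 Recombinant human Tdp1 (E. coli-expressed, 1 nM final) preincubated with compounds 15 min at room temperature, then 5'-biotin/3'-phosphotyrosine-FITC DNA substrate (15 nM final) added for 5 min. AlphaScreen beads (10 ug/ml final) added 10 min; cleavage lowers signal.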
# DT40 TDP1 CPT: growth inhibition of DT40 Tdp1-/-;hTDP1 cells with camptothecin (screen for TDP1 inhibitors); Potency, µM (highest dose often 46.2 µM), for the others: top-dose activity change, negative = growth inhibition, hits mostly inhibitors; 420,000 tested, 12% active; chicken DT40 Tdp1-/-;hTDP1 cells + 20 nM CPT, ATP luminescence, 48 h; note: nearly all actives have a fitted effect of over 55% in size
#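 Cell growth measured by CellTiter-Glo luminescence after a minimum 48 h, 37 C compound exposure with 20 nM CPT in Tdp1-knockout DT40 cells stably expressing hTDP1, seeded 400/well; qHTS titration format.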
# TDP1 cell noCPT: qHTS for Inhibitors of human tyrosyl-DNA phosphodiesterase 1 (TDP1): qHTS in cells in absence of CPT; DT40 Tdp1-/- hTDP1 cells, no CPT, ATP luminescence, 48 h; Potency, µM (doses to about 46.2 µM), without a hit: top-dose activity change, negative = growth inhibition, actives largely listed as inhibitors; 420,000 tested, 15% active; note: nearly all actives have a fitted effect of over 55% in size
#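 Compound effects on proliferation are scored in DT40 Tdp1-/-;hTDP1 cells in the absence of CPT. ATP levels (CellTiter-Glo luminescence) are recorded after a ≥48 hr, 37 °C incubation.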
# RORgamma inh: ROR gamma (mouse) transcription inhibition | 310,000 tested, 5.4% active | Drosophila S2 Gal4-RORgamma UAS-luciferase reporter, 20 h | P51450 | AID 2551 | Potency, µM (titrated, usually from 53.6 µM), for inactives: top-dose activity change, negative = inhibition, actives largely listed as inhibitors; note: nearly all actives have a fitted effect of over 60% in size
# Target sequence (P51450 whole entry, looked up, the tested form may be a part): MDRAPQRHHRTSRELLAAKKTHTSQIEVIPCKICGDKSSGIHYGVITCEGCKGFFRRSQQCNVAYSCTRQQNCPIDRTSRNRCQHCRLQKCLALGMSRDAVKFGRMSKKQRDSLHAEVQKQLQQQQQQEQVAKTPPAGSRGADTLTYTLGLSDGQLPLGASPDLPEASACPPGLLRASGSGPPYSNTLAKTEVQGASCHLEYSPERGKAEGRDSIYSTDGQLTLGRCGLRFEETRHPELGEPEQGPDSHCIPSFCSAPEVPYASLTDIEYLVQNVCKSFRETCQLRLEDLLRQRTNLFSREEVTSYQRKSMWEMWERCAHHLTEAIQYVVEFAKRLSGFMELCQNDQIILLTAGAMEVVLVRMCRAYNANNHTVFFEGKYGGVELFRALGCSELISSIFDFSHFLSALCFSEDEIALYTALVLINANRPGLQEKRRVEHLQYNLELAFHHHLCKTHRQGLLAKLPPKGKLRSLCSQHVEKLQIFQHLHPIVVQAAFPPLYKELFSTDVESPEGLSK
#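 Using a luciferase readout, inhibitors were identified by reduced reporter activity in Drosophila cells coexpressing a copper-inducible Gal4–ROR gamma fusion and UAS-driven Photinus luciferase, incubated 20 hr after 700 uM copper sulfate.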
# VP16 counter: counter-screen for ROR gamma inhibitors: Gal4-VP16 reporter; Drosophila S2 Gal4-VP16 UAS-luciferase, luminescence, 20 h; Potency, µM (doses to about 53.6 µM), without a hit: top-dose activity, negative = inhibition, actives largely listed as inhibitors; 310,000 tested, 3.5% active;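 note: Gal4-VP16 expression switched on by copper sulfate through the metallothionein promoter; nearly all actives have a fitted effect of over 50% in size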
# An asterisk follows results filed as active; u = inconclusive; x = not tested or not shown; ! = a repeat was not active; [ ] = another dose, or the depositor's remark. Calls come from the whole dose curve; as a rule, active = well fitted curve in the direction sought with a large enough effect; inconclusive = small, poorly fitted or top-dose-only effect, or another doubt; inactive = no such curve, though single readings can be large; an effect the other way counts as inactive or inconclusive. % is set by controls: 0 for no effect and ±100 for the full control effect; potency is the fitted concentration of half-maximal effect.
SMILES,TDP1 block,DT40 TDP1 CPT,TDP1 cell noCPT,RORgamma inh,VP16 counter
O=C(NC1(C(F)(F)F)NC(=O)N(Cc2cccnc2)C1=O)c1cccs1 (configuration not stated),5%,3%,-17%,5%,11%
NC(COCc1ccccc1)c1csc(NC(=O)Nc2cccc(C(F)(F)F)c2)n1 (configuration not stated),x,21µM*,u,x,x
Cn1nc(C(C)(C)C)cc1C(=O)NCc1ccc(N2CCCC2=O)cc1,5%,3.3µM*,2.3µM*,u,0.56µM*
COc1cc(CCCN2C(=S)NC[C@@H]2c2ccccc2)cc(OC)c1OC,4%,26µM*,16µM*,10µM*,u
Cc1cc(C2=NNC(=Nc3ccccc3)SC2)c(C)n1C,5%,u,u,6%,-4%
Cc1cc(C#N)c2ccccc2n1,-10%,1%,-9%,-10%,7%
COc1ccc(C(=O)c2c(N)c(-c3nc(-c4ccc5c(c4)OCO5)cs3)c3ccccn23)cc1,0%,-10%,-16%,x,x
COc1cc(OC)cc(-c2sc3ccc(OC)cc3c2-c2ccc(OCCN3CCCCC3)cc2)c1,6%[56.1 µM],u,u,x,x
O=C(NCc1cccs1)c1cc(S(=O)(=O)N2CCOCC2)c(Cl)cc1Cl,-9%[56.1 µM],4%,-15%,-3%,4%
O=C(/C=C/c1ccccn1)NCC1Cc2cccc(-c3ncccn3)c2O1 (configuration not stated),x,2%,-12%,x,x
COCCNC(=O)c1cc(-c2cccs2)on1,1%,u,23µM*,17%,-15%
CC(=O)N1CCc2c(sc(NC(=O)CCS(=O)(=O)c3ccc(C)cc3)c2C#N)C1,-9%,u,u,x,x
CC(C)(C)c1cc(C(=O)NNc2ccc(OC(F)(F)F)cc2)n(Cc2ccccc2)n1,3%,-29%,u,29%,-17%
C=CCOC(=O)N1CCC2CC1c1c(-c3ccc(C(F)(F)F)cc3)cccc12 (configuration not stated),x,23µM*,u,x,x
CN(CCc1ccccc1)C(=O)c1ccc(NC(=O)Cc2ccc(NC(=O)C3CCCN(C(=O)CCc4ccccc4)C3)cc2)cc1 (configuration not stated),x,13µM*,10µM*,x,x
CCc1ccc(NC(=O)c2cc(S(=O)(=O)N3CCCC3)ccc2F)cc1,5%,15µM*,12µM*,x,x
Cc1cc(NCCCn2ccnc2)n2nc(C)c(-c3ccc(Cl)cc3)c2n1,-7%,16µM*,15µM*,1%,-13%
Cc1ccnc(Nc2nc(-c3ccc(O)cc3)cs2)c1,7%,1%,-27%,3.2µM*,4µM*
COc1ccc2oc(-c3ccco3)cc(=O)c2c1,5%,u,u,u,u
C/C(CC(=O)Nc1ccc(Cl)c(C(F)(F)F)c1)=N\NC(N)=S,0%,u,u,11µM*,u
CC(C)c1ccccc1NC(=S)NC1CCN(Cc2ccccc2)CC1,3%,u,u,14µM*,16µM*
COc1ccc(NC(=O)NCCCN2CCN(c3cc(C)ccc3C)CC2)cc1,5%,8.2µM*,8.2µM*,2%,-16%
Cc1cccc(Cn2cc(S(=O)(=O)c3ccccc3)c(=O)c3cc(F)c(N4CCOCC4)cc32)c1,6%,26µM*,23µM*,x,x
O=C(CCNC(=O)c1ccccc1Cl)Nc1ccc(Cl)c(C(F)(F)F)c1,3%,u,23µM*,-7%,-20%
CCCCCCCCCCCCCCCC[N+](C)(C)CC,2%,1µM*,0.52µM*!,-28%,-23%
SMILES,TDP1 block,DT40 TDP1 CPT,TDP1 cell noCPT,RORgamma inh,VP16 counter
Brc1ccc(-c2nc3ccc(Br)cn3c2Cc2ccccc2)cc1,x,u,21µM*,x,x
CCOc1cc(N2CCOCC2)c(OCC)cc1NC(=O)CSc1ncccn1,1%,-23%,u,-26%,-2%
COc1cc(O)c(C(CCN2CCN(c3ccccc3)CC2)c2cc(OC)c(OC)c(OC)c2)c(OC)c1 (configuration not stated),24%,21µM*,23µM*,-17%,-5%
CC1(C(=O)Nc2ccc(F)c(Cl)c2)Cc2c(-c3ccc(C(N)=O)cc3)ccnc2O1 (configuration not stated),x,21µM*,18µM*,x,x
O=C(c1ccc(N2CCCC2=O)cc1)N1CCN(c2ccccc2F)CC1,2%,-28%,2%,-3%,9%
Cn1cc(CN(C(=O)Nc2ccccc2)C2CCCCC2)c2ccccc21,0%,6.5µM*,8.2µM*,x,x
CCOCCOc1nc(C)cc(C)c1S(=O)(=O)c1ccccc1C,6%,-4%,u,-4%,-10%
C=C1CCN(C(C(=O)NCc2ccc(Cl)c(Cl)c2)C(C)C)S(=O)(=O)c2ccccc21 (configuration not stated),-4%,x,x,11%,-3%
CCCCCCCCCCCCCCCCOP(=O)([O-])OCC[N+](C)(C)C,-8%[56.1 µM],-8%,11%,-1%,-1%
CC(=NNC(=S)N1CCCCC1)c1cccc(C)n1,x,0.0092µM*,0.018µM*,x,x
COc1cccc(C2SCC(=O)N2c2ccc(Br)cc2)c1OC (configuration not stated),0%,23µM*,u,-4%,u
CCCSc1nc(C)cc(C)c1S(=O)(=O)c1ccccc1C,-1%,16µM*,7.3µM*,-6%,-20%
CC(=O)c1ccc(NC(=O)c2ccc(-n3cnnc3)cc2)cc1,8%,-13%,-6%,x,x
CCCN1C(=O)SC(CC(=O)Nc2ccc(C)cc2)C1=O (configuration not stated),-7%,18µM*,u,-5%,24%
CC(C)OC(=O)[C@@H]1C=C[C@H](C)[C@@H](CCCCOCc2ccccc2)O1,3%,x,x,0%,-6%
